For 43 compounds, activity, negative = inhibition and AC50 results are on record in PubChem BioAssay AID1851 (National Center for Advancing Translational Sciences (NCATS), 2009).

As a reminder, the AC50 is the concentration giving half of the maximal activity seen.

In all, about 16,000 compounds went through this assay and about 5,100 (32%) were called active. Another 25% or so got no clear call; they are omitted. Calls come from the whole dose curve; as a rule, active = well fitted curve in the direction sought with a large enough effect; inconclusive = small, poorly fitted or top-dose-only effect, or effect the other way; inactive = no such curve, though single readings can be large or run the other way. Some of the results follow. A structure can be active in one record and inactive in another.
% is set by controls: 0 for no effect and ±100 for the full control effect.

Chain of Cytochrome P450 3A4 (Homo sapiens) (P08684 whole entry, looked up): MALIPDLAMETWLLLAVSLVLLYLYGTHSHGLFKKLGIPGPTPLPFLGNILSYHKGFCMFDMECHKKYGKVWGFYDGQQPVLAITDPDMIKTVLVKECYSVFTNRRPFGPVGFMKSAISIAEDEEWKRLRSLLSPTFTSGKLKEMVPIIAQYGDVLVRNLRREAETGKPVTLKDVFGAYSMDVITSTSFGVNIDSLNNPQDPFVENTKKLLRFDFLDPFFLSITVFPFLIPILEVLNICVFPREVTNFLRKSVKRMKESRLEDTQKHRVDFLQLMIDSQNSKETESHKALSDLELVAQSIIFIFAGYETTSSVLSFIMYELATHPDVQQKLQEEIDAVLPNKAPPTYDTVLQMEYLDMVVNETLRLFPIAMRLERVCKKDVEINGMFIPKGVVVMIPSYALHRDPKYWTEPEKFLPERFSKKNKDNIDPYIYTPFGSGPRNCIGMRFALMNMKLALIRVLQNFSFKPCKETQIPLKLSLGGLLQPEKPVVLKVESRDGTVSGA

The assay concerns the target Cytochrome P450 3A4 (Homo sapiens) (UniProt P08684). Briefly: Cytochrome panel assay with activity outcomes. Conditions: recombinant CYP, pro-luciferin dealkylation, luminescence, p450-cyp3a4; series mostly up to 57.1 µM.
In the case of `CCOc1ccccc1NC(=O)C1Cc2ccccc2CN1S(C)(=O)=O` (centres undefined), the activity, negative = inhibition is -25.2% [at 11.4 µM] (inactive). On to `C[C@H]1[C@H](C)OC(=O)C[C@H](O)C[C@H](O)C[C@H](O)CC[C@H](O)[C@H](O)CC(=O)C[C@H](O)[C@H](C(=O)O)[C@H](O)C[C@H](O[C@@H]2O[C@@H](C)[C@H](O)[C@@H](N)[C@@H]2O)C=CC=CC=CC=CCCC=CC=C[C@@](C)(O)[C@H]1O`, for which the activity, negative = inhibition was 7.28% [at 11.4 µM] (inactive). As for `COc1c(Cl)cc(Cl)cc1CNCCNCCO`, the AC50 entry is “inactive”. Consider `O=S(=O)(/N=C(\Sc1ccccc1)c1ccccc1)c1ccc(Cl)cc1`, for which the AC50 result was “inactive”.

`CC(C)c1ccc(CNc2cc(N3CCCC3)ccc2[N+](=O)[O-])cc1`: the activity, negative = inhibition is -8.24% [at 2.29 µM] (inactive). Consider `Cc1nc2ccccc2nc1-c1ccc(N=[N+]([O-])c2ccc(-c3nc4ccccc4nc3C)cc2)cc1`, for which the activity, negative = inhibition is 3.4% [at 11.4 µM] (inactive). As to `COc1ccc(/C=N/NC(=O)c2sccc2OCc2ccc(F)cc2)cc1OC`, the activity, negative = inhibition was -9.08% [at 2.29 µM] (inactive). With `COc1ccc(Nc2ncc(C(=O)N3CCN(Cc4ccccc4)CC3)c3ccccc23)cc1`, the activity, negative = inhibition is -29.5% [at 2.29 µM] (inactive).

Regarding `O=C(O)[C@@H]1CCCNC1`, the AC50 entry was “inactive”. On to `O=C(O)C[n+]1ccccc1`, for which the activity, negative = inhibition is -14.8% [at 11.4 µM] (inactive). `COc1ccccc1CNc1cc(-c2ccc(C(=O)N(C)C)cc2)ncn1`: the AC50 was 25.1 µM (active). In the case of `Cc1noc(C)c1-c1nccc(Nc2ccc(F)cc2)n1`, the AC50 is 12.6 µM (active). In the case of `O=C(Nc1cccc(F)c1)N1CC[C@@]2(CCCN(S(=O)(=O)c3ccccc3)C2)C1`, the concentration at half-maximal activity (AC50) is 25.1 µM (active).

On to `O=C1Nc2ccccc2C1=Nc1ccc(S(=O)(=O)Nc2nccs2)cc1`, for which the activity, negative = inhibition was -1.93% [at 11.4 µM] (inactive). Turning to `CN1CCN(c2ncnc3ccc(-c4cccnc4)cc23)CC1`, the AC50 is 15.8 µM (active).

In the case of `CC1=C(C(N)=O)C(c2cccs2)n2nc(-c3cccc(Cl)c3)nc2N1` (centres undefined), the AC50 is 12.6 µM (active).

Consider `Cn1c(C[C@@H](O)c2nc3ccccc3n2C)nc2ccccc21`, for which the activity, negative = inhibition is -14.4% [at 11.4 µM] (inactive). Take `O=c1oc(-c2ccco2)nc2c1cnn2-c1ccccc1`: the AC50 result was “inactive”. With `Cc1ccc(C(=O)N/N=C/c2ccc(S(=O)(=O)O)o2)c(Cl)c1`, the AC50 result is “inactive”.

Consider `CCOC(=O)N/N=C1/C[C@@H](O)[C@@H](O)[C@@H]2[C@@H]3C(=O)N(C(C)(C)C)C(=O)[C@H]3CC[C@H]12`, for which the activity, negative = inhibition is -10.6% [at 11.4 µM] (inactive). `CC(Sc1nc(NCc2ccccc2)nc(N(C)C)n1)C(=O)Nc1ccccc1` (centres undefined): the activity, negative = inhibition was -9.99% [at 2.29 µM] (inactive). Regarding `Cc1ccc(S(=O)(=O)N[C@H]2COC(=O)C/C=C\[C@@H](C)COC(=O)C/C=C\[C@@H]2C)cc1`, the AC50 was 3.16 µM (active) and the activity, negative = inhibition is -13.2% [at 11.4 µM] (inactive). Turning to `CC(C)CO/N=C1/C[C@@H](O)[C@@H](O)[C@@H]2[C@@H]3C(=O)N(Cc4ccc5c(c4)OCO5)C(=O)[C@H]3CC[C@H]12`, the AC50 is 1 µM (active).

As for `CS(=O)(=O)Nc1cccc(-c2ccc3ncnc(NCc4cccs4)c3c2)c1`, the AC50 was 3.16 µM (active).

Regarding `O=C(c1cccc(F)c1)N1CCC[C@@]2(CCN(Cc3nccs3)C2)C1`, the AC50 was 7.94 µM (active). As to `COc1ccc(CC(=O)Nc2cccc(/C(C)=N/NC(=O)c3cccc([N+](=O)[O-])c3)c2)cc1`, the AC50 was 2 µM (active). As for `CCC(C)NC(=O)c1c(C)cc(=O)oc1C` (centres undefined), the AC50 entry was “inactive”. Regarding `O=C(c1cccc(F)c1)N1CCC2(CCCN(c3ncccn3)C2)CC1`, the AC50 result was “inactive”.

Turning to `NS(=O)(=O)c1cc(C(=O)O)c(O)c2ccccc12`, the activity, negative = inhibition is -3.6% [at 11.4 µM] (inactive). Take `Cc1[nH]n(C(C)(C)C)c(=O)c1Sc1ccccc1`: the AC50 entry was “inactive”. Same read-out and setting: as for `CC1CCCC(C)N1C(=O)c1cc(-c2ccc(Cl)c(Cl)c2)on1` (centres undefined), the figure is 12.6 µM (active); as for `O=C1O[C@H](CN2CCOCC2)CN1/N=C\c1ccc([N+](=O)[O-])o1`, “inactive”; as for `CCCSc1nc(C)cc(C)c1C(N)=O`, “inactive”.

For the compound `COc1ccc(O[C@H]2C=C[C@@H](c3ccccc3)O[C@H]2CO/N=C\C[C@@H]2C=C[C@H](OC(C)=O)[C@H](COC(C)=O)O2)cc1`, the AC50 was 3.98 µM (active). As for `CC(=O)Nc1ccc(S(=O)(=O)N=S(C)C)cc1`, the AC50 result was “inactive”. As for `Cc1ccc(C(=O)O)cc1N1C(=O)c2cccc3cc(Br)cc(c23)C1=O`, the activity, negative = inhibition was 19.6% [at 2.29 µM] (inactive). Turning to `CC(C)=CCC/C(C)=C/CO/N=C1/C[C@@H](O)[C@@H](O)[C@@H]2[C@@H]3C(=O)N(C(C)(C)C)C(=O)[C@H]3CC[C@H]12`, the activity, negative = inhibition was -7.78% [at 11.4 µM] (inactive). With `C[C@H]1/C=C\CC(=O)OC[C@H](C)C(=O)N2CCC[C@@H]2C(=O)OC1`, the activity, negative = inhibition is -17.6% [at 11.4 µM] (inactive). Consider `CCOc1ccc2[nH]c(=O)c(CN(CCc3ccccc3)C(=O)N3CCOCC3)cc2c1`, for which the concentration at half-maximal activity (AC50) is 7.94 µM (active).

Take `COc1ccccc1CN1CCC2(CCNCC2)CC1`: the AC50 entry is “inactive”. Regarding `CCc1c2c(nc3cccc(OC)c13)OC(CC)C2` (centres undefined), the AC50 result was “inactive”. Consider `CCOC(=O)c1cc2c(C(F)(F)F)cc(-c3ccccc3)nc2o1`, for which the activity, negative = inhibition is -1.96% [at 2.29 µM] (inactive). Consider `CC1Cc2ccccc2N1C(=O)CCN1C(=O)C2C3C=CC(C3)C2C1=O` (centres undefined), for which the AC50 was 1.41 µM (active).
